Screens as filed in PubChem BioAssay.
TRHR agonist = qHTS for Small Molecule Agonists and Allosteric Enhancers of Human TRH Receptor: Primary Screen for Agonists; 360,000 compounds, 0.18% hits; TRHR cells, calcium flux fluo-8, FDSS agonist mode; Thyrotropin-releasing hormone receptor (Homo sapiens), P34981; activation, % at 2 µM; also: 0% is about no effect
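TRHR-expressing cells, plated overnight in medium with 10% serum, were loaded with fluo-8 calcium dye at room temperature. After a 10 s baseline, library compound was pin-added and calcium release was recorded kinetically (ex 480/em 530) as agonist response.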
D1 antag = Antagonist of Human D 1 Dopamine Receptor: qHTS | D(1A) dopamine receptor (Homo sapiens), P21728 | 360,000 compounds, 3.2% hits | activity change, negative = inhibition, % at 10 µM | AID 504652, 2011 | HEK293 TREx D1 cells, calcium flux, dopamine EC80; stronger effect = lower value; in the data active = activity change below about -30%; also: % is scaled to controls: 0 for no effect and ±100 for the full control effect
Target sequence (P21728 whole entry, looked up): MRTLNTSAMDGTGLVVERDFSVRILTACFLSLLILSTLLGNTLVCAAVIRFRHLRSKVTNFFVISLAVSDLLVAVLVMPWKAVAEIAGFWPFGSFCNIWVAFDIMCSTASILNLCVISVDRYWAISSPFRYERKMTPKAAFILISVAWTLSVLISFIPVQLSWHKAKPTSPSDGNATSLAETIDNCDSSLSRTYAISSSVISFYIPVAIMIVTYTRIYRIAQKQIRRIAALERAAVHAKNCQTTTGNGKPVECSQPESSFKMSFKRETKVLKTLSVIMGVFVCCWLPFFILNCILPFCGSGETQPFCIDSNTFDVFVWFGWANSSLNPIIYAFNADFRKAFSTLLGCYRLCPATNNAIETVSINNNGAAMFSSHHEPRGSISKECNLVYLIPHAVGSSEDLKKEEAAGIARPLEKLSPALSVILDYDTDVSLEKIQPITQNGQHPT
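Tetracycline-induced HEK293 Trex D1 cells, force-coupled to calcium, dye-loaded; compounds added and read 180 s, then EC80 dopamine added and calcium flux tracked kinetically another 180 s.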
TRHR enhancer = qHTS for Small Molecule Agonists and Allosteric Enhancers of Human TRH Receptor: Primary Screen for Enhancers; Thyrotropin-releasing hormone receptor (Homo sapiens), P34981; TRHR cells, fluo-8 calcium fluorescence, EC20 TRH enhancement; enhancement, % at 2 µM; 360,000 compounds, 0.66% hits; AID 493056, 2011; in the data active = enhancement above about 30%; also: 0% is about no effect
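Enhancer read-out: after compound pinning and an initial kinetic agonist-mode read, an EC20 of TRH (10 nM final) was injected and fluo-8 calcium signal (Ex 480/Em 530) followed at 1 s/cycle for 100 cycles in TRHR-expressing cells.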
D1 ag = Allosteric Agonists of the Human D1 Dopamine Receptor: qHTS; D(1A) dopamine receptor (Homo sapiens), P21728; HEK293 T-REx D1 cells, calcium flux, agonist mode; activation, % at 2 µM; 360,000 compounds, 1% hits; also: 0% is about no effect
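Tetracycline-induced HEK293 TREx D1 cells, force-coupled to calcium signalling, were dye-loaded with a no-wash calcium kit. Compound was pin-added after a 10 s baseline. Fluorescence was read kinetically at 1 cycle/s for 180 s, with calcium rises flagged as agonism.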
D1 PAM = Potentiators of Human D1 Dopamine Receptor: qHTS. HEK293 TREx D1 cells, calcium flux, dopamine EC20 potentiation. potentiation, % at 10 µM. 360,000 compounds, 0.036% hits. AID 504651, 2011; in the data active = potentiation above about 30%; also: 0% is about no effect
USP1-UAF1 inh = Inhibitors of USP1/UAF1: Primary Screen; recombinant USP1/UAF1, Ub-Rhodamine cleavage fluorescence; Potency, µM (top dose mostly 57.1 µM), for the others: at the highest dose activity change, negative = inhibition, hits mostly inhibitors; Ubiquitin carboxyl-terminal hydrolase 1 (Homo sapiens), O94782; 390,000 compounds, 0.23% hits; AID 743255, 2014; active = well fitted inhibition curve with a large enough effect; inconclusive = small, poorly fitted or top-dose-only effect; inactive = no such curve, though single readings can be large or run the other way; also: potency is read from the fitted curve at half-maximal effect; % is scaled to controls: 0 for no effect and ±100 for the full control effect; nearly all actives have a fitted effect of over 60% in size
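Step one: compound is pinned into 1nM USP1/UAF1 in HEPES pH 7.8 buffer with TCEP. Step two: 15 min room-temperature incubation. Step three: Ub-Rho (150nM final) starts cleavage, tracked by fluorescence over six one-minute reads.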
Active calls of the source: *. Rows were chosen to be rich in hits. Some 4.4% of all compounds tested hit in one or more screens of this group. Rule as the data show it, unless noted: active = activation above about 30%; inactive = the rest.

CCOC(=O)c1c(NC(=O)COc2ccccc2F)sc2c1CC(C)(C)NC2(C)C was read as TRHR agonist 1.2, D1 antag 12.4, TRHR enhancer 6.4, D1 ag 3.4, D1 PAM 35.6* and USP1-UAF1 inh -6.8%.
`CCOc1ccc(NC(=O)CN(C)C(=O)c2ccc(C3SCCS3)cc2)cc1OCC` gave TRHR agonist 0.0, D1 antag -44.5*, TRHR enhancer -0.9, D1 ag 0.6, D1 PAM -18.8 and USP1-UAF1 inh -3.1%.
For COc1ccc2c(c1)O[C@@H](c1cccc(C(F)(F)F)c1)[C@H](OC(=O)N[C@H]1CCCc3ccccc31)C2=O the results were TRHR agonist 2.5, D1 antag 0.1, TRHR enhancer 2.3, D1 ag 1.3 and D1 PAM -3.4.
Screening Cc1cccc(-c2nc3c4ccccc4nc(N4CCN(c5cc(C)ccc5C)CC4)n3n2)c1 returned TRHR agonist 0.1, D1 antag -6.9, TRHR enhancer -6.3, D1 ag 2.2, D1 PAM -8.0 and USP1-UAF1 inh -15.5%.
`Clc1cccc(CSc2ccc(-c3cccs3)nn2)c1` gave TRHR agonist -0.1, D1 antag -2.7, TRHR enhancer 1.7, D1 ag 44.8*, D1 PAM -3.4 and USP1-UAF1 inh inconclusive.
For CCOC(=O)CC(NC(=O)Cn1nnc(-c2ccccc2F)n1)c1ccc(OC)cc1 (configuration not stated) the results were TRHR agonist 0.6, D1 antag 15.6, TRHR enhancer 1.8, D1 ag 12.5, D1 PAM -3.9 and USP1-UAF1 inh -14.7%.
For COc1ccc(CN(C(=O)Cn2nnc(-c3ccc(C)o3)n2)C(C(=O)NCC2CCCO2)c2ccco2)cc1 (configuration not stated) the results were TRHR agonist 0.2, D1 antag -41.6*, TRHR enhancer -0.8, D1 ag -0.2, D1 PAM -5.8 and USP1-UAF1 inh -12.1%.
Screening CCOC(=O)CN1C(=O)c2cccnc2Oc2ccccc21 returned TRHR agonist 0.6, D1 antag 3.1, TRHR enhancer 6.7, D1 ag -0.8, D1 PAM -4.3 and USP1-UAF1 inh 15.5%.
Screening O=C(CN(Cc1ccc(F)cc1)C(=O)CCC(=O)Nc1nccs1)NCc1ccccc1 returned TRHR agonist 0.1, D1 antag -91.5*, TRHR enhancer -2.3, D1 ag 1.9, D1 PAM -7.2 and USP1-UAF1 inh -16.2%.
